Test results from PubChem BioAssay (NCATS).
Several values for one entry are separate records, joined by “and”; a condition that tells them apart may be missing. Identical values can stand only once. Inconclusive results are not listed. Activity calls are given as the source filed them. Unless noted, calls follow the shape of the dose curve; as a rule, active = well fitted curve in the direction sought with a large enough effect; inconclusive = small, poorly fitted or top-dose-only effect, or another doubt; inactive = no such curve, though single readings can be large; an effect the other way counts as inactive or inconclusive.

Key:
[1] = Cell Viability - H-4-II-E (AID 543); settings: H-4-II-E rat hepatoma viability; series mostly up to 92.2 µM;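 also: cells exposed to compound for 40 hours; % is scaled to controls: 0 for no effect and ±100 for the full control effect; nearly all actives have a fitted effect of over 35% in size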
In short: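 qHTS, rat hepatoma H-4-II-E, 1500 cells/well; 40 hr compound exposure, 37 °C; CellTiter-Glo ATP luminescence after 20 min RT; AC50 by standard Hill fit.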

[2] = MultiTox-Fluor Cytotoxicity Assay - LYMP1-001 - Live Cells (AID 947); settings: LYMP1-001 lymphoblastoid cells, live-cell protease fluorescence viability; series mostly up to 92.2 µM;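 also: 0% = DMSO only and full inhibition = tetraoctylammonium bromide control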
[3] = Cell Viability - LYMP2-004 (AID 966); settings: LYMP2-004 lymphoblastoid cell viability, qHTS; series mostly up to 92.2 µM;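 also: plate controls were DMSO only for no effect and tetraoctylammonium bromide control for full effect; nearly all actives have a fitted effect of over 65% in size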
In short: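 Luminescent ATP read-out (CellTiter-Glo, 30 min RT) after 24 hr compound exposure at 37 C; 2500 lymphoblastoid cells/well, complete medium. Decrease in ATP = cytotoxicity; AC50 from standard Hill model.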

[4] = Cell Viability - LYMP2-012 (AID 982); settings: LYMP2-012 lymphoblastoid cell viability qHTS; series mostly up to 92.2 µM;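 also: cellular ATP by luciferase luminescence where a drop means cytotoxicity; cells exposed to compound for one day before reading; 0% = DMSO only and full loss = 92 µM tetraoctylammonium bromide; nearly all actives have a fitted effect of over 55% in size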
[5] = Cell Viability - LYMP2-022 (AID 987); settings: LYMP2-022 lymphoblastoid cell viability; series mostly up to 92.2 µM;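 also: 0% = DMSO alone and full effect = tetraoctylammonium bromide at 92 µM; nearly all actives have a fitted effect of over 55% in size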
In short: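 Luminescent ATP read-out (CellTiter-Glo, 30 min, RT) after 24 hr, 37 C compound exposure of 2500 human lymphoblastoid cells/well in complete medium. Cytotoxicity taken as concentration-dependent ATP loss; AC50 from standard Hill equation.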

[6] = Cell Viability - LYMP2-024 (AID 988); settings: LYMP2-024 lymphoblastoid cell viability; series mostly up to 92.2 µM;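 also: plate controls were DMSO only for no effect and 92 µM tetraoctylammonium bromide for full effect; nearly all actives have a fitted effect of over 60% in size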
In short: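 ATP-based luminescence (CellTiter-Glo, 30 min RT) after 24 h compound exposure at 37 C of 2500 lymphoblastoid cells/well; decrease in ATP taken as cytotoxicity. qHTS concentration-response fitted to standard Hill equation for AC50.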

[7] = Cell Viability - LYMP2-026 (AID 989); settings: LYMP2-026 lymphoblastoid cell viability, qHTS; series mostly up to 92.2 µM; also: % is scaled to controls: 0 for no effect and ±100 for the full control effect; nearly all actives have a fitted effect of over 50% in size
In short: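 qHTS cytotoxicity: 2500 cells/well, 5 hr 37 C, compound 24 hr 37 C, CellTiter-Glo 30 min RT, luminescence. Tetraoctylammonium bromide positive control. AC50 via standard Hill fit.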

[8] = Cell Viability - LYMP1-002 - Assay at 24 hr (AID 993); settings: LYMP1-002 lymphoblastoid cells viability; series mostly up to 92.2 µM; also: % is scaled to controls: 0 for no effect and ±100 for the full control effect
In short: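 CellTiter-Glo luminescence (intracellular ATP) after 24 h compound exposure, 37 C, in LYMP1-002 human lymphoblastoid cells; decreased ATP taken as cytotoxicity. AC50 from standard Hill fit of concentration-response curves.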

[9] = Cell Viability - LYMP1-002 - Assay at 40 hr (AID 994); settings: LYMP1-002 lymphoblastoid cell viability; series mostly up to 92.2 µM;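 also: 0% = DMSO only and full inhibition = 92 µM tetraoctylammonium bromide; nearly all actives have a fitted effect of over 60% in size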
In short: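 qHTS cytotoxicity; 2500 cells/well, 5 hr 37 C settle, compound 40 hr 37 C. CellTiter-Glo, 30 min RT, luminescence (ATP). Concentration-response, Hill fit → AC50. Pos. ctrl tetraoctylammonium bromide.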

[10] = molecular target: Estrogen receptor (Homo sapiens) (UniProt P03372); experiment: qHTS assay for small molecule antagonists of estrogen receptor alpha signaling (AID 588513; active = well fitted curve in the direction sought with a large enough effect in the signal ratio, with a control signal flat, not every such curve was filed as active; the % refers to the signal ratio; also: % is scaled to controls: 0 for no effect and ±100 for the full control effect); settings: ER-alpha-UAS-bla HEK293, beta-lactamase ratio, antagonist mode; series mostly up to 76.9 µM
Sequence of Estrogen receptor (Homo sapiens) (P03372 whole entry, looked up): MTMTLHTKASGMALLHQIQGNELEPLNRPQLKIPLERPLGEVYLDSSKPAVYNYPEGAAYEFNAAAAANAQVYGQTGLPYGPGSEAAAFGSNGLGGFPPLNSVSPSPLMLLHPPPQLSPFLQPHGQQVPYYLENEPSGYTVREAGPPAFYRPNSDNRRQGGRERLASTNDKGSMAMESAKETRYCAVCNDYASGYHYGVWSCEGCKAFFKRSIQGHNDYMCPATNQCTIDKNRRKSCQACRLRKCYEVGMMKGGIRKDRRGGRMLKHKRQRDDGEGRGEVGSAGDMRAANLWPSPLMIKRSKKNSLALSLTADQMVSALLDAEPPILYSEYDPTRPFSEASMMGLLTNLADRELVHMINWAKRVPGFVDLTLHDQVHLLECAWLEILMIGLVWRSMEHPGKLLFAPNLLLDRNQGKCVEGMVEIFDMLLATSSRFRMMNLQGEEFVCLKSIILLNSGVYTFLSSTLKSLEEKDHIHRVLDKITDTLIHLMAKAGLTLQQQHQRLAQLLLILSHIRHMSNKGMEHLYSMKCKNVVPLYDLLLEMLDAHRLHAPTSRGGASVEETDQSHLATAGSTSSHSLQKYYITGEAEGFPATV
In short: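 Fluorescence from CCF4 substrate after 2 h at room temperature gave reporter activity; cells had been exposed to compound and 0.5nM 17-beta-estradiol for 18 h at 37 C. Hill-equation fitting yielded IC50 and maximal response.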

[11] = molecular target: Vitamin D3 receptor (Homo sapiens) (UniProt P11473); experiment: qHTS assay for small molecule antagonists of vitamin D receptor signaling (AID 588541; calls by dose curve;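 also: receptor activated by calcitriol during compound treatment; % is scaled to controls: 0 for no effect and ±100 for the full control effect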); settings: HEK293T VDR-UAS-bla, beta-lactamase ratio, antagonist mode; series mostly up to 76.7 µM
Sequence of Vitamin D3 receptor (Homo sapiens) (P11473 whole entry, looked up): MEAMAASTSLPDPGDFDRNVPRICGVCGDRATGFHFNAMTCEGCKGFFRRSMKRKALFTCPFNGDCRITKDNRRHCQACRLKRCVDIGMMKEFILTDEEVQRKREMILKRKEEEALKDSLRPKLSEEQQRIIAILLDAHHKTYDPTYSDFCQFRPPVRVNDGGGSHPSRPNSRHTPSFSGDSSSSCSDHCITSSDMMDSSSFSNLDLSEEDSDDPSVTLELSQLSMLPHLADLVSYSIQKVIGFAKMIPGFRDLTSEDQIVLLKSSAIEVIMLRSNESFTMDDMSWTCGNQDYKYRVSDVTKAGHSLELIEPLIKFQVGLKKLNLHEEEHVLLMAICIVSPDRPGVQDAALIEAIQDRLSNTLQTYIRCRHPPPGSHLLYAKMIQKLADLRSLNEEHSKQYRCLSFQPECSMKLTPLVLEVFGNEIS
In short: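 Antagonist-mode beta-lactamase reporter assay: HEK293T VDR-UAS-bla cells were exposed to titrated compound alongside 1-alpha,25-dihydroxyvitamin D3 at 3 nM final for 16 h. Values were normalized to the 50 nM agonist control and DMSO basal, with IC50 and efficacy from Hill equation fits.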

[12] = molecular target: Vitamin D3 receptor (Homo sapiens) (UniProt P11473); experiment: qHTS assay for small molecule agonists of vitamin D receptor signaling (AID 588543; calls by dose curve;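 also: 0% = DMSO basal and 100% = reference agonist control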); settings: HEK293T VDR-UAS-bla, beta-lactamase ratio, 16 h; series mostly up to 76.8 µM
In short: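 Reporter cells (HEK293T, VDR-UAS-bla) were seeded in medium with 2% charcoal-stripped serum and incubated 5 h, then compounds in concentration series were added for 16 h at 37 °C. Stimulation was scaled between DMSO basal and 50 nM 1α,25-dihydroxyvitamin D3.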

[13] = molecular target: Thyroid hormone receptor beta (Homo sapiens) (UniProt P10828); experiment: qHTS assay for small molecule antagonists of thyroid hormone receptor beta signaling (AID 588547; active = well fitted inhibition curve with a large enough effect in the signal ratio, with a control signal flat, not every such curve was filed as active; the % refers to the signal ratio;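 also: cells stimulated with 0.4 nM T3 agonist during compound exposure; % is scaled to controls: 0 for no effect and ±100 for the full control effect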); settings: TR-UAS-bla HEK293, beta-lactamase ratio, antagonist mode, 18 h
Sequence of Thyroid hormone receptor beta (Homo sapiens) (P10828 whole entry, looked up): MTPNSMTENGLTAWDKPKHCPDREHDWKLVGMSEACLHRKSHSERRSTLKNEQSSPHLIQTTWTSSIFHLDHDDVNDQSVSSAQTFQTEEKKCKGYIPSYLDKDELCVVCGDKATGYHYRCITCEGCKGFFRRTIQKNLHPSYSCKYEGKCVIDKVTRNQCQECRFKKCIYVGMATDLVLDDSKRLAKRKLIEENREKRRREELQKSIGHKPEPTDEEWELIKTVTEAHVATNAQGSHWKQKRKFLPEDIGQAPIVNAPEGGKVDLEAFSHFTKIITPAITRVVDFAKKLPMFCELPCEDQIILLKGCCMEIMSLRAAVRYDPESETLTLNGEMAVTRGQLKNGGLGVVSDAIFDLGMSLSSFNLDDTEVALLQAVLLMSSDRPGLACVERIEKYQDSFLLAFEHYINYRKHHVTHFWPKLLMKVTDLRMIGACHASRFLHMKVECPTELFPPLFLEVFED
In short: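 Inhibition of T3-driven (0.4nM final) beta-lactamase reporter activity was measured over 0.59 nM to 92 uM compound after 18 h at 37 C. The cells were GripTite HEK293 TR-UAS-bla in charcoal/dextran-stripped serum, with CCF4 ratio read-out and IC50 from Hill fits.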

[14] = qHTS assay for small molecule disruptors of the mitochondrial membrane potential - 5 hr assay (AID 651755; calls by dose curve; also: % is scaled to controls: 0 for no effect and ±100 for the full control effect; nearly all actives have a fitted effect of over 40% in size); settings: JC-1-type ratio dye; series mostly up to 92.2 µM
In short: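 Membrane-potential dye readout: red aggregate (540 ex/590 em) versus green monomer (490 ex/535 em) fluorescence after 30 min dye loading, following 5 hr compound exposure at 37C of overnight-plated HepG2 cells.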

[15] = molecular target: Nuclear receptor ROR-gamma (Homo sapiens) (UniProt P51449); experiment: qHTS assay for small molecule antagonists of the retinoid-related orphan receptor gamma (ROR-gamma) signaling pathway (AID 651802); settings: ROR-gamma antagonist cell reporter assay; series mostly up to 92.2 µM;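 also: CHO cells with doxycycline-induced ROR-gamma expression; luciferase reporter luminescence driven by ROR response element; % is scaled to controls: 0 for no effect and ±100 for the full control effect; nearly all actives have a fitted effect of over 60% in size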
Sequence of Nuclear receptor ROR-gamma (Homo sapiens) (P51449 whole entry, looked up): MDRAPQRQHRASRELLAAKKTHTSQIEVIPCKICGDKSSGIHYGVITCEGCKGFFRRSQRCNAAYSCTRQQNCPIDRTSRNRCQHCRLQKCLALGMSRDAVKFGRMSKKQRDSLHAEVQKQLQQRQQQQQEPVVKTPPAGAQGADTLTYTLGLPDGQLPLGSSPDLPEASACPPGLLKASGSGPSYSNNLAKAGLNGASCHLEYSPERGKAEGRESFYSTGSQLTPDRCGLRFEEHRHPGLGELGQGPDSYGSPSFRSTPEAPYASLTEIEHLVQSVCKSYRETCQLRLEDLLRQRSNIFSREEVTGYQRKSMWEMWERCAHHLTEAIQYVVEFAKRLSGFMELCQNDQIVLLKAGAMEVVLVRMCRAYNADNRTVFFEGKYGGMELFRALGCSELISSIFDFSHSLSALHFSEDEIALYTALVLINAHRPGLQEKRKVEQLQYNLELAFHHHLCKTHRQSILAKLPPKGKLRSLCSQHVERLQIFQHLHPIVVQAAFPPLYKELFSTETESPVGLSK
In short: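 Luciferase read-out: ONE-Glo luminescence after 30 min at room temperature, following 16hr doxycycline induction at 37C, 5% CO2 of CHO cells with TET-inducible ROR and RORE-LUC reporter; decreased luminescence = reduced reporter activity.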

[16] = qHTS assay for small molecule antagonists of the retinoid-related orphan receptor gamma (ROR-gamma) signaling pathway - cell viability counter screen (AID 720652; active = well fitted curve in the direction sought with a large enough effect in the repeat runs; an effect the other way counts as inactive or inconclusive); settings: RORgamma reporter cell line viability counter screen; series mostly up to 92.2 µM
In short: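 CHO RORE-LUC/TET-ROR line, 1,000 cells/well, 37 C 5% CO2 5 hr; cpd or DMSO + doxycycline induction, 16 hr. CellTiter-Glo, 30 min RT, luminescence = ATP content.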

[17] = molecular target: Cytochrome P450 3A4 (Homo sapiens) (UniProt P08684); experiment: qHTS Assay for Activators of Cytochrome P450 3A4 (AID 885); settings: recombinant CYP3A4, Luciferin-PPXE luminescence, 60 min; series mostly up to 57.1 µM; also: nearly all actives have a fitted effect of over 65% in size
Sequence of Cytochrome P450 3A4 (Homo sapiens) (P08684 whole entry, looked up): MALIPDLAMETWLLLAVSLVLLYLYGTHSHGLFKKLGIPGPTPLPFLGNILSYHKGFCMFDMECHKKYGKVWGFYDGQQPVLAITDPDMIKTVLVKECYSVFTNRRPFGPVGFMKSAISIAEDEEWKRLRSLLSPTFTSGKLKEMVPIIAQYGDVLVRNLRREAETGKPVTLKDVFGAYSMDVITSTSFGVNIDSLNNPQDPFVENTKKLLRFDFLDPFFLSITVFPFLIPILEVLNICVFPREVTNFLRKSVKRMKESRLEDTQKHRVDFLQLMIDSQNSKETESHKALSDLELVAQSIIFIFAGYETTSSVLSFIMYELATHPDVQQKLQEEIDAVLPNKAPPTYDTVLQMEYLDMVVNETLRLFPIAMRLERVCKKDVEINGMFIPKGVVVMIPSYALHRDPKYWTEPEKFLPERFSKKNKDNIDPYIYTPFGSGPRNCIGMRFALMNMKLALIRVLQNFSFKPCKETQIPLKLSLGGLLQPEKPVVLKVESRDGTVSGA
In short: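 Activators are scored by enhanced luminescence from CYP3A4 conversion of luciferin-PPXE (25uM, equal to KM) to luciferin, after 60 min at RT with an NADPH-regenerating system.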

[18] = MultiTox-Fluor Cytotoxicity Assay - LYMP1-002 - Dead Cells (AID 960); settings: LYMP1-002 lymphoblastoid cells, dead-cell protease fluorescence; series mostly up to 46.1 µM;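 also: 0% = DMSO and 100% = tetraoctylammonium bromide; nearly all actives have a fitted effect of over 60% in size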
In short: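 Readout: fluorescence at 485/520 from cell-impermeant bis-AAF-R110 cleaved by proteases leaking from damaged cells. LYMP1-002 lymphoblastoid line, 16 hr compound treatment at 37 C, concentration-response in qHTS format; Hill-equation AC50 values.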

[19] = qHTS assay for small molecule agonists of the antioxidant response element (ARE) signaling pathway measured by Nrf2-dependant transcriptional activity (AID 720636; active = well fitted curve in the direction sought with a large enough effect in the repeat runs; an effect the other way counts as inactive or inconclusive; also: % of control where 0% means no effect); settings: ARE-luc HepG2, Nrf2 luciferase reporter, 16 h; series mostly up to 92.4 µM
In short: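 Quantitative HTS format in HepG2 cells stably expressing an ARE-luciferase reporter; 16 hr compound treatment at 37 C, luciferase signal detected with ONE-Glo.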

[20] = molecular target: Nuclear receptor subfamily 1 group I member 2 (Rattus norvegicus) (UniProt Q9R1A7); experiment: qHTS assay for small molecule activators of the rat pregnane X receptor (rPXR) signaling pathway (AID 651751; call rule not given here; also: 0% is about no effect); settings: rPXR reporter cells, luciferase (One-Glo), 24 h
Sequence of Nuclear receptor subfamily 1 group I member 2 (Rattus norvegicus) (Q9R1A7 whole entry, looked up): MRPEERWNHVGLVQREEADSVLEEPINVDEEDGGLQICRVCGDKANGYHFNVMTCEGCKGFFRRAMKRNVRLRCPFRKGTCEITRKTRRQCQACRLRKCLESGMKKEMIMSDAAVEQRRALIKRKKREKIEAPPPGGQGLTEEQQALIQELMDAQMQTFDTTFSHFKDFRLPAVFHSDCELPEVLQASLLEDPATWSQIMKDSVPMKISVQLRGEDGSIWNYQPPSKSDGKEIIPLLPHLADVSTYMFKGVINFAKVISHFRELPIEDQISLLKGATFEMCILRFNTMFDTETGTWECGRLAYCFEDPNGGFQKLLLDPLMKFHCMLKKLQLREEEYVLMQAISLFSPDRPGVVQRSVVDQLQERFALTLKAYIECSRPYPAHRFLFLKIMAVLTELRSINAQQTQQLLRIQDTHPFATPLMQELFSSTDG

COc1ccc(/C=C/c2cc(OC)cc(=O)o2)cc1
inactive: Potency [1] | Potency [2] | Potency [3] | Potency [4] | Potency [5] | Potency [6] | Potency [7] | Potency [8] | Potency [9] | Potency [10] | outcome [11] | outcome [12] | activity change % (negative = inhibition) [13] -10.8% | Potency [14] | Potency [15] | Potency [16]

COc1cc(/C=C/c2ccccc2)oc(=O)c1
inactive: outcome [17] | Potency [2] | Potency [18] | Potency [3] | Potency [4] | Potency [5] | Potency [6] | Potency [7] | Potency [8] | Potency [9] | Potency [10] | outcome [11] | outcome [12] | activity change % (negative = inhibition) [13] -8.32% | Potency [14] | Potency [15]

CC1=C2[C@H](/C=C(\C)C(=O)O)CC[C@@H](C)[C@H]2CC1
inactive: Potency [1] | Potency [2] | Potency [18] | Potency [5] | Potency [7] | Potency [8] | Potency [9] | Potency [10] | outcome [11] | outcome [12] | activity change % (negative = inhibition) [13] 11.8% | Potency [19] | Potency [16] | max response [20] -3.01%

O=C(O)c1ccccc1
inactive: Potency [1] | Potency [2] | Potency [18] | Potency [3] | Potency [4] | Potency [5] | Potency [6] | Potency [7] | Potency [8] | Potency [9] | Potency [10] | outcome [11] | outcome [12] | Potency [14] | Potency [15] | Potency [19] | Potency [16] | max response [20] -2.75%

C=CC(C)(CCC=C(C)C)OC(C)=O (centres undefined)
inactive: Potency [10] | outcome [11] | outcome [12] | activity change % (negative = inhibition) [13] -2.58% | Potency [19] | max response [20] 1.82%

C=C(C)C1CC=C(C)C(O)C1 (centres undefined)
inactive: Potency [1] | Potency [2] | Potency [18] | Potency [3] | Potency [4] | Potency [5] | Potency [6] | Potency [7] | Potency [8] | Potency [9] | Potency [10] | activity change % (negative = inhibition) [13] 0.818% | Potency [14] | Potency [15] | Potency [19] | Potency [16] | max response [20] 2.42%

CCCCCCCCCCCCCC(=O)O
inactive: Potency [1] | Potency [18] | Potency [3] | Potency [4] | Potency [5] | Potency [6] | Potency [7] | Potency [8] | Potency [9] | Potency [10] | outcome [11] | outcome [12] | activity change % (negative = inhibition) [13] 8.19% and 13.5% | Potency [14] | Potency [15] | Potency [19] | Potency [16] | max response [20] -0.081% and -5.28%

CN(C)c1nc(-c2cccc(NS(C)(=O)=O)c2)nc2ccccc12
inactive: outcome [17]

O=c1cnc2cnc(N3CCOCC3)nc2n1Cc1cccs1
inactive: outcome [17]

CN(C)c1ccc(-c2cncnc2NCCc2cnc[nH]2)cc1
inactive: outcome [17]

C=CCc1ccc(OC)c(OC)c1
inactive: Potency [1] | Potency [2] | Potency [18] | Potency [3] | Potency [4] | Potency [5] | Potency [6] | Potency [7] | Potency [8] | Potency [9] | outcome [11] | outcome [12] | activity change % (negative = inhibition) [13] 11.4% | Potency [14] | Potency [15] | Potency [19] | Potency [16] | max response [20] -0.697% and 1.19%

CCCCCCCCCCCC(=O)O
inactive: Potency [1] | Potency [2] | Potency [18] | Potency [3] | Potency [4] | Potency [5] | Potency [6] | Potency [7] | Potency [8] | Potency [9] | Potency [14] | Potency [15] | Potency [19] | Potency [16] | max response [20] -4.75% and -1.77%

CN(C)C(=O)c1ccc(-c2ccc3ncnc(Nc4ccc(F)cc4)c3c2)cc1
inactive: outcome [17]

CN1CCN(c2nc(-c3ccoc3)nc3ccccc23)CC1
inactive: outcome [17]

COc1cccc(Cn2c(=O)cnc3cnc(N(C)C)nc32)c1
inactive: outcome [17]
